697 NFkB inh = inhibitors of the PMA/ionomycin-induced NF-kB reporter in 697 B cells. 697 B-cell NF-kB luciferase reporter, 16 h. inhibition, % at 4 µM. 330,000 compounds, 0.33% hits. AID 435022; in the data active means inhibition above about 35%
NR2F2 inh = NR2F2 (human) inhibition, primary screen. HEK293T NGFI-A luciferase reporter, luminescence. 370,000 compounds, 0.7% hits. inhibition, % at 8.6 µM. AID 686940;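 active means inhibition above a per-plate cutoff, mean inhibition of test wells between control levels plus 3 SD, cut at about 38% in these data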;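 further: cells cotransfected with COUP-TFII expression vector driving the NGFI-A reporter; 0% = median of COUP-TF2 test wells and 100% = reporter-only cells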
Gli-Sufu block = Gli-Sufu pathway antagonism; 340,000 compounds, 0.74% hits; Sufu-KO-LIGHT fibroblasts, Gli luciferase reporter luminescence; inhibition, % at 5 µM; AID 588413;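 active means inhibition above about 55%, limit read from the data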;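 further: 0% = DMSO-treated cells and 100% = wells with medium but no cells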
Jurkat NFkB inh = lowers PMA/ionomycin-induced NF-kB signal in Jurkat cells; PMA/ionomycin-induced NF-kB luciferase reporter, luminescence; inhibition, % at 4 µM; 330,000 compounds, 0.53% hits; in the data active means inhibition above about 50%
GalR3 antag = blocks the human galanin receptor 3; inhibition, % at 3 µM; HEK293 GalR3-CNG cAMP membrane potential fluorescence; galR3 body fused to GalR1 C-terminus; 360,000 compounds, 0.44% hits; O60755; AID 651719;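 active means inhibition above the screen-wide average plus 3 SD, cut at about 13% in these data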;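 further: forskolin and galanin both at EC90 stimulate the cells; cAMP rise reported by CNG channel membrane potential dye signal; 0% = forskolin plus galanin with DMSO and 100% = forskolin alone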
Target sequence (O60755 1-299 limits assumed): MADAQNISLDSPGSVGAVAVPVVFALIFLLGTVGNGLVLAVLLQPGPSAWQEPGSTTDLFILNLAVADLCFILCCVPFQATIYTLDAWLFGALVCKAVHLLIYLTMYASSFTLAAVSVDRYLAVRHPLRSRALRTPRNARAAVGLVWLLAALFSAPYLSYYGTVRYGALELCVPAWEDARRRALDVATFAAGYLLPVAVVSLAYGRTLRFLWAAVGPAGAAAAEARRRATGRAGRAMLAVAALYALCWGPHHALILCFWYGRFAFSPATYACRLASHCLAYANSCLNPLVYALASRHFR
Gal4-VP16 ctr = VP16 inhibition counter-screen for COUP-TFII. shares compounds with NR2F2 inh. HEK293 Gal4-VP16 luciferase reporter, luminescence. inhibition, % at 8.5 µM. 2,500 compounds, 25% hits. AID 687007; in the data active means inhibition above about 13%
NR2F2 inh conf = COUP-TFII (NR2F2) inhibition, confirmation assay. HEK293 NGFI-A luciferase reporter, luminescence. inhibition, % at 8.5 µM. shares compounds with NR2F2 inh. 2,500 compounds, 45% hits;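 active means mean inhibition over three repeats above a set limit taken from the earlier primary screen, cut at about 38% in these data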;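 further: 100% = cells given the luciferase reporter alone without the COUP-TF2 vector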
Numbers without * were called inactive; / = not tested or not shown; ! = not active in a repeat. A selection: hits, their analogues and other compounds. The true share with any hit is near 2%.

SMILES	697 NFkB inh	NR2F2 inh	Gli-Sufu block	Jurkat NFkB inh	GalR3 antag	Gal4-VP16 ctr	NR2F2 inh conf
CC(C)C[C@H]1COc2cc(F)ccc2S(=O)(=O)N1C	/	18	/	/	/	/	/
O=C(Nc1ccc(F)c(F)c1)c1ccc(F)c(S(=O)(=O)N2CCC3(CC2)OCCO3)c1	-4	39*	23	9	-9	-4	18
COc1ccc2c(c1)sc1nc(-c3ccccc3)cn12	-101	47*	54	41	3	47*	40*
COC(=O)c1cc(C2(c3c[nH]c4ccccc34)CCN(C(=O)OC(C)(C)C)CC2)n2ccccc12	/	0	/	/	/	/	/
Clc1ccc(-n2ncc3c(N4CCCCCC4)ncnc32)cc1	-141	92*	/	16	7	80*	100*
O=C(NCC(c1ccccc1)c1ccccc1)[C@H](Cc1c[nH]c2ccccc12)NC1(C(=O)NC2CCCCC2)CCC1	/	10	/	/	/	/	/
O=C(C1CCN(c2ncnc3c2nc2n3CCCCC2)CC1)N1CCN(c2cccc(Cl)c2)CC1	-91	50*	56*	1	-8	0	23
COc1ccc(Oc2nc(C)nc3c2oc2ccccc23)cc1	-49	42*	-2	12	-2	-1	12
Cc1cnc(NC(=O)C2CC(=O)N(c3ccc4c(c3)OCCO4)C2)s1 (stereo not given)	-3	7	-16	0	-4	/	/
C[C@@H]1[C@H](c2ccccc2)OC(O)([C@H](Cc2ccccc2)NC(=O)OC(C)(C)C)CN1C (stereo not given in full)	/	16	/	/	/	/	/
CCOC(=O)N1CCC(NC(=O)C2CCCN(Cc3nc(-c4ccc(CC)cc4)oc3C)C2)CC1 (stereo not given)	-66	54*	31	34	11	0	45*
COc1ccc(/C=C2/SC(=S)N(CCCC(=O)Nc3ccccc3C(=O)O)C2=O)cc1	32	52*	10	18	-9	43*	30
CN1[C@H](Cc2ccccc2)COc2cc(N3CCCC3)ccc2S1(=O)=O	/	55*	/	/	/	4	9
CN(C)c1ccc(CCc2ccc(N)cc2)cc1	22	59*	16	-19	-6	40*	19
CC(C)(C)CCNc1nc(-c2ccccn2)nnc1-c1ccccc1	/	52*	/	/	/	4	14
Cc1oc(-c2cc(F)ccc2F)nc1CN1CCN(c2ncnc3ccccc23)CC1	-39	43*	54	14	-9	1	23
COC(=O)c1ccc(S(=O)(=O)N2CCCN(Cc3cccc(Br)c3F)CC2)n1C	-27	55*	10	7	0	-5	11
COc1ccc(-n2c(-c3ccc(Cl)cc3)c[n+]3c2CCCCC3)cc1	-22	29	/	7	-5	/	/
COC(=O)C1CN(Cc2cn(Cc3ccc(Cl)cc3)nn2)CCS(=O)(=O)N1Cc1ccc(C)cc1 (stereo not given)	/	1	/	/	/	/	/
Cc1ccc2c(C)c(C(=O)Nc3ccc(S(N)(=O)=O)cc3)oc2c1C	15	-3	6	-4	-6	/	/
CNC(=O)c1ccc(NC(=O)C2CCN(c3ncnc4sc(C)c(C)c34)CC2)cc1	-16	44*	-1	11	1	-1	13
COc1ccc(/C=N/Nc2cc(C)nc(-n3nc(C)cc3C)n2)cc1	5	16	12	-4	-1	/	/
O=C1CC(N2CCCN(Cc3ccccc3)CC2)=NC(=O)N1c1ccc(Br)cc1	/	-7	/	/	/	/	/
Cc1n[nH]c(C)c1S(=O)(=O)NCCc1ccccc1F	/	-3	/	/	/	/	/
COc1ccc(S[C@]2(C(=O)N3CCN(c4ncccn4)CC3)CC(=O)N(S(=O)(=O)c3ccc(F)cc3)[C@@H]2c2ccc(OC)cc2)cc1	/	9	/	/	/	/	/
SMILES	697 NFkB inh	NR2F2 inh	Gli-Sufu block	Jurkat NFkB inh	GalR3 antag	Gal4-VP16 ctr	NR2F2 inh conf
Nc1[nH]c(C(=O)c2ccccc2)c(-c2cccc3ccccc23)c1C(=O)NC1CCCCC1	/	-8	/	/	-6	/	/
Cc1cnc(NC(=O)COc2ccccc2Cl)s1	-218	41*	-70	-66	-4	-28	4
COC(=O)[C@]12C[C@H](CC(=O)NCc3cccc4ccccc34)C(=O)N(CCc3ccc(OC)c(OC)c3)C1=C[C@H](COCc1ccccc1)O[C@@H]2C	/	0	/	/	/	/	/
COc1ccc(NC(=O)C2Cc3c(-c4ccc(Cl)cc4)ccnc3O2)cc1OC (stereo not given)	/	64*	/	/	-6	7	54*
CN(CC1CCN(CCc2cccc(C(F)(F)F)c2)CC1)C(=O)c1ccc(F)cc1	1	9	37	19	-12	/	/
COC(=O)[C@]12C[C@H](CC(=O)N3CCCCC3)C(=O)N(Cc3ccco3)C1=C[C@H](C(C)(C)C)O[C@@H]2C	/	-3	/	/	/	/	/
Cc1ccc(S(=O)(=O)N(C)CCCC(=O)Nc2ccncc2)cc1	8	42*	5	23	0	-1	19
Clc1ccc2nc(CNc3nc(N4CCOCC4)nc4c3ncn4-c3ccsc3)[nH]c2c1	/	70*	/	/	/	19*	45*
CN(C)c1ccc(C2Nc3ccccc3C(=O)N2CCCN2CCOCC2)cc1 (stereo not given)	-18	47*	3	-8	3	-11	-15
CN(C)S(=O)(=O)c1ccc(C(=O)Nc2nc(-c3cccs3)cs2)cc1	-20	54*	24	13	-5	-5	26
CCCCCCCCCCCCCCCC[n+]1ccccc1	/	51*!	84*	/	-1	1	26
CCN(c1cccc(C(F)(F)F)c1)S(=O)(=O)c1ccc2c(c1)CCN2C(C)=O	-15	47*	12	8	4	0	3
O=C(CSc1nnc(-c2ccc(Br)cc2)o1)Nc1cccc2ccccc12	-13	0	-31	-15	-5	/	/
Cc1[nH]c2ccccc2c1/C=N/Nc1nncn1N	20	92*	-6	-18	-3	-70	-35
Cc1ccc(S(=O)(=O)NCC(=O)N2CCN(c3ccccn3)CC2)s1	/	15	/	/	/	/	/
O=C(CCc1ccccc1)N[C@H]1[C@H](OC(=O)c2ccc3ccccc3n2)CCC[C@@]12C(=O)N(Cc1ccccc1)c1ccccc12	/	-14	/	/	/	/	/
O=S(=O)(/C(=C/c1ccc(C(F)(F)F)cc1)c1nc2ccccc2[nH]1)c1ccccc1	/	49*	-18	/	0	67*	62*
O=C(CCN1C(=O)c2ccccc2S1(=O)=O)Nc1ccc2c(c1)OCCO2	11	12	-2	16	-2	/	/
CC(C)Nc1ncnc2ccc(Br)cc12	-86	53*	44	26	-5	19*	45*
CNc1ccccc1C(C)(C)c1cc(-c2cc(C)cc(C)c2)no1	12	-2	0	3	2	/	/
Cc1nc2ccccc2c(=O)n1/N=C/c1ccco1	16	-17	-1	5	-5	/	/
